NPC1 promoter act: NPC1 promoter activation; 2.4% of 320,000 active; Potency, µM (highest dose often 9.22 µM), most hits filed as activators; AID 485313; Huh7 NPC1 promoter luciferase reporter, 24 h; note: nearly all actives have a fitted effect of over 60% in size
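Huh7 reporter cells (NPC1 promoter driving luciferase) are dosed with compound for 24 h at 37 °C, 5% CO2; luciferase detection reagent is then added and luminescence measured after 10 min at ambient temperature.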
Rab9 promoter act: Rab9 promoter activation | Potency, µM (doses to about 9.22 µM), most hits filed as activators | Huh7 Rab9 promoter-luciferase reporter, luminescence, 24 h | AID 485297 | 2.8% of 320,000 active; note: nearly all actives have a fitted effect of over 60% in size
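Promoter activation is measured as luciferase luminescence in Huh7 cells stably transfected with a Rab9 promoter–luciferase construct, following 24 h compound exposure at 37 °C and 10 min reagent incubation at ambient temperature.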
ELG1 genotox: inducers of genotoxicity in HEK293T ELG1-luciferase cells | HEK293T ELG1-luciferase reporter, luminescence, 16 h | AID 504466 | Potency, µM (series often up to 46 µM), hits mostly activators | 1.3% of 330,000 active; note: nearly all actives have a fitted effect of over 60% in size
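Screening used a luciferase reporter fused to human ELG1 in HEK293T cells. Luminescence was read on a CCD plate imager after 16 hr exposure and 30 min ONE-Glo incubation.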
SMN2 splice enh: enhancers of SMN2 splice variant expression; HEK293 SMN2-luciferase splicing reporter, luminescence, 30-36 h; Potency, µM (doses to about 46.1 µM), usual class: activators; 2.8% of 210,000 active; note: nearly all actives have a fitted effect of over 55% in size
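HEK293 cells carry an SMN2 […]–luciferase reporter in which exon 7 inclusion puts luciferase in frame. Cells were plated 10-12 h before compound addition, then incubated 30-36 h at 37C. ONE-Glo luminescence was read; sodium butyrate at 4.5 mM final served as control.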
Luc counter: counter-screen: inhibitors of Kinase-Glo firefly luciferase; Q27757; Kinase-Glo luciferase, ATP luminescence, 8 min; Potency, µM (doses to about 38.3 µM), actives largely listed as inhibitors; 0.28% of 200,000 active; AID 1379; note: nearly all actives have a fitted effect of over 60% in size
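Recombinant Kinase-Glo luciferase, 10 uM ATP (linear range), luciferin; imidazole pH 7.2 / KCl / MgCl2 / Tween / BSA buffer; 8 min RT; luminescence.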
FLuc counter: firefly luciferase modulation, counter-screen for miR-21 project. Potency, µM (series often up to 57.5 µM), hits mostly inhibitors. 6.9% of 360,000 active. purified FLuc, Km substrates, luminescence inhibition. AID 588342. P08659; note: nearly all actives have a fitted effect of over 55% in size
Target sequence (P08659 whole entry, looked up): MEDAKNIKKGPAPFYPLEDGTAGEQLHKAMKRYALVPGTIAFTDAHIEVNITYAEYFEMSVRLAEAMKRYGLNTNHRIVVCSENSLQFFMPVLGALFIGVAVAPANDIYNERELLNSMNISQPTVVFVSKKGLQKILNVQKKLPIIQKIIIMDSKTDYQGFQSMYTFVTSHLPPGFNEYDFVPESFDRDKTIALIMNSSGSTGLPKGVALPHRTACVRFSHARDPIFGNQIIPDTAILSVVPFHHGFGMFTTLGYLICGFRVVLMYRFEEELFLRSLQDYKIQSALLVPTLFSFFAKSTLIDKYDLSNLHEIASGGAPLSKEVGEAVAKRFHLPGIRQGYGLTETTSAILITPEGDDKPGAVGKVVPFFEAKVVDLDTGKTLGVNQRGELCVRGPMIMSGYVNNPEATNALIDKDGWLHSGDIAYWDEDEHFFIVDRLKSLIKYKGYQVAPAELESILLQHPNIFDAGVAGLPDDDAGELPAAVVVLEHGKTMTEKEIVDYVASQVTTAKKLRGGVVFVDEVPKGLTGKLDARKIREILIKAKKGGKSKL
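Purified P. pyralis luciferase (10nM final) with 10uM D-luciferin and 10uM ATP (Km levels) in 50mM Tris acetate pH 7.5, 10mM Mg acetate, 0.01% Tween-20, 0.05% BSA; qHTS 6-point titration, ~60 µM downward; luminescence read.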
Each line names hits and unclear results; the compound was inactive in the other large screens. Only some compounds are listed: those with a hit (about 7.5% of all), similar ones and a draw of the others. Calls come from the whole dose curve; as a rule, active = well fitted curve in the direction sought with a large enough effect; inconclusive = small, poorly fitted or top-dose-only effect, or another doubt; inactive = no such curve, though single readings can be large; an effect the other way counts as inactive or inconclusive.

COc1c(O)cc2c(c1O)C1OC(CO)C(O)C(O)C1OC2=O (configuration not stated)	none (no result: SMN2 splice enh, Luc counter)
CN(C)S(=O)(=O)c1cc(NC(=O)COC(=O)CC2Sc3ccccc3NC2=O)ccc1Cl (configuration not stated)	none (no result: NPC1 promoter act, Rab9 promoter act, SMN2 splice enh, Luc counter, FLuc counter)
N#Cc1c(/N=C/c2ccc(-c3ccc(C(=O)O)c(Cl)c3)o2)sc2c1CCCC2	FLuc counter 2.39µM (no result: SMN2 splice enh, Luc counter)
CCN(CC(=O)Nc1c(F)cccc1F)C(=O)c1ccc2c(c1)OCO2	none (no result: SMN2 splice enh, Luc counter)
COc1ccc(-c2cn3cccnc3n2)cc1NC(=O)C(C)Oc1ccccc1 (configuration not stated)	FLuc counter 27µM (no result: SMN2 splice enh, Luc counter)
N/C(=N\OC(=O)CC1CCCCC1)c1cccc([N+](=O)[O-])c1	FLuc counter 6µM
CCOC(=O)c1sc2nc3n(c(=O)c2c1C)CCCCC3	NPC1 promoter act inconclusive, Rab9 promoter act inconclusive, ELG1 genotox inconclusive, FLuc counter 15.1µM
O=C(CSC(=S)N1CCSCC1)c1ccc(Cl)cc1	NPC1 promoter act 3.2µM, Rab9 promoter act 1.6µM, ELG1 genotox inconclusive, SMN2 splice enh 16µM, FLuc counter 3µM
NCCNC[C@H](O)CO	none (no result: NPC1 promoter act, Rab9 promoter act, ELG1 genotox, FLuc counter)
O=C(COC(=O)c1nc(Cl)ccc1Cl)c1ccc(Cl)s1	FLuc counter inconclusive
O=C(COc1ccc(F)cc1Br)NCCCN1CCCC1=O	none (no result: NPC1 promoter act, Rab9 promoter act, SMN2 splice enh, Luc counter, FLuc counter)
O=C(Nc1cccc(C(F)(F)F)c1)c1noc2c1CCc1ccccc1-2	FLuc counter inconclusive (no result: NPC1 promoter act, Rab9 promoter act, ELG1 genotox, Luc counter)
Clc1ccccc1-c1nnc(-c2ccc3c(c2)OCO3)o1	NPC1 promoter act 1.41µM, Rab9 promoter act 1.26µM, SMN2 splice enh 5.01µM, Luc counter inconclusive, FLuc counter 2.69µM
CCOc1ccc(C(=O)NCc2ccco2)cc1	ELG1 genotox inconclusive, FLuc counter inconclusive
CCc1ccc(-c2cc(C(=O)Nc3ccc(S(=O)(=O)NC(C)=O)cc3)c3ccccc3n2)cc1	NPC1 promoter act inconclusive, FLuc counter 0.54µM
O=C(NNC(=O)c1ccccc1OCc1ccccc1)c1ccccc1O	FLuc counter 19µM (no result: SMN2 splice enh, Luc counter)
Cn1c(O)c(C2=c3ccccc3=NC2=O)[nH]c1=S	none
CSc1ccc(CNc2ccccn2)cc1	NPC1 promoter act inconclusive, Rab9 promoter act inconclusive, ELG1 genotox inconclusive, FLuc counter 15.1µM
COc1cc(C(=O)Nc2ccc(C)c(S(=O)(=O)N(C)C)c2)ccc1OCC(=O)N1CCOCC1	FLuc counter 3µM (no result: SMN2 splice enh, Luc counter)
COc1ccc(-n2c(=S)[nH]c3cc(C(=O)Nc4ccc(C)c(F)c4)ccc3c2=O)c(OC)c1	FLuc counter inconclusive (no result: SMN2 splice enh, Luc counter)
O=c1c(Br)c(N2CCCCC2)cnn1-c1ccccc1	NPC1 promoter act 3.55µM, Rab9 promoter act 2µM, ELG1 genotox inconclusive, FLuc counter 15.1µM (no result: SMN2 splice enh)
COc1ccc(-c2nc(C)c(CCNC(=O)c3cccs3)s2)cc1	FLuc counter 26.9µM (no result: NPC1 promoter act, Rab9 promoter act, ELG1 genotox, SMN2 splice enh, Luc counter)
O=c1c2ccccc2nc2sc(Nc3cccc4ccccc34)nn12	none (no result: NPC1 promoter act, Rab9 promoter act, ELG1 genotox, SMN2 splice enh, Luc counter)
COc1ccccc1-n1cnnc1SCc1csc(-c2ccccc2)n1	none
COc1ccc2c(Cl)c(C(=O)N/N=C/c3ccc4c(c3)OCO4)sc2c1	none
Cc1ccc(-c2onc3ccc(C(=O)/C=C/N(C)C)cc23)cc1	FLuc counter 15µM (no result: SMN2 splice enh, Luc counter)
O=C(O)c1cccc(Cn2c(Cl)c(/C=N/NC(=O)c3ccccc3O)sc2=O)c1	FLuc counter 19µM (no result: SMN2 splice enh, Luc counter)
CC(=O)Nc1ccc(NC(=O)c2cccc3ccccc23)cc1	none (no result: SMN2 splice enh, Luc counter)
CSc1nsc(/C=C/Nc2ccc(C)cc2)c1C#N	SMN2 splice enh inconclusive, FLuc counter 1.3µM (no result: NPC1 promoter act, Rab9 promoter act, ELG1 genotox)
Cc1cc(OCC(=O)N2CCOCC2)ccc1NC(=O)c1ccccc1C	ELG1 genotox inconclusive, FLuc counter 7.6µM (no result: Rab9 promoter act, SMN2 splice enh, Luc counter)
CN1CC(=O)N/C1=N/C(=O)Nc1cccc(Cl)c1	NPC1 promoter act inconclusive, Rab9 promoter act inconclusive (no result: ELG1 genotox, FLuc counter)
COc1ccc(C(C)=O)cc1COc1ccc(Cl)cc1Cl	FLuc counter 15µM (no result: SMN2 splice enh, Luc counter)
COc1ccc2cc(C(=O)NCc3ccco3)c(=O)oc2c1	NPC1 promoter act inconclusive, Rab9 promoter act inconclusive, ELG1 genotox 5.8µM, FLuc counter 6µM
CCc1ccccc1NC(=O)COC(=O)c1cccs1	none (no result: SMN2 splice enh, Luc counter)
COc1ccc(-c2csc(N(C)C(=O)c3cccs3)n2)cc1	NPC1 promoter act inconclusive, Rab9 promoter act 2.5µM, FLuc counter 6µM (no result: SMN2 splice enh)
C(=C\c1nc(-c2ccccc2)no1)/c1ccccc1	NPC1 promoter act 1.58µM, Rab9 promoter act 0.562µM, ELG1 genotox inconclusive, SMN2 splice enh 10µM, FLuc counter 1.35µM

Compound activity: PubChem BioAssay, National Center for Advancing Translational Sciences (NCATS)
